From PubChem BioAssay
Shown are actives, neighbours in structure and some others; about 5.1% of the full set was active somewhere.
CRFBP-R2 block = blocks CRF-induced signaling of the CRF-BP/CRF-R2 complex | HEK293 CRF-R2/CRF-BP, CRF-induced calcium fluorescence | 0.59% of 350,000 active | inhibition, % at 11.8 µM;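 active = inhibition of the ligand-induced calcium signal above about 50% at the single tested concentration, limit read from the data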
MPTP inh = permeability transition pore inhibition | isolated mouse mitochondria, Ca2+ swelling absorbance, 30 min | inhibition, % at 10 µM | 1.4% of 360,000 active;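 active = inhibition of 50% or more, scaled per plate between neutral and stimulator controls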
GRIN3A LBD mod = NR3A (human) ligand-binding domain modulation | 2.5% of 340,000 active | NR3A LBD differential scanning fluorimetry, Tm shift; 0% = protein alone, 100% = glycine-bound protein | Tm shift relative to glycine control, % at 25 µM;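 active = melting temperature shift of at least 10% of the positive control shift, at one fixed dose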
TMEM16A inh = mouse TMEM16A channel inhibition, primary screen; 1.2% of 310,000 active; Q8BHY3; HEK293 TMEM16A/YFP iodide influx fluorescence, ionomycin; normalized B-score (activity score, 25-100; higher = stronger inhibition) at 10 µM;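 active = ratio plate-corrected score three or more library SD toward inhibition, starting fluorescence score within five deviations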;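 also: score derived from kinetic fluorescence span divided by baseline fluorescence per well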
Target sequence (Q8BHY3 whole entry, looked up): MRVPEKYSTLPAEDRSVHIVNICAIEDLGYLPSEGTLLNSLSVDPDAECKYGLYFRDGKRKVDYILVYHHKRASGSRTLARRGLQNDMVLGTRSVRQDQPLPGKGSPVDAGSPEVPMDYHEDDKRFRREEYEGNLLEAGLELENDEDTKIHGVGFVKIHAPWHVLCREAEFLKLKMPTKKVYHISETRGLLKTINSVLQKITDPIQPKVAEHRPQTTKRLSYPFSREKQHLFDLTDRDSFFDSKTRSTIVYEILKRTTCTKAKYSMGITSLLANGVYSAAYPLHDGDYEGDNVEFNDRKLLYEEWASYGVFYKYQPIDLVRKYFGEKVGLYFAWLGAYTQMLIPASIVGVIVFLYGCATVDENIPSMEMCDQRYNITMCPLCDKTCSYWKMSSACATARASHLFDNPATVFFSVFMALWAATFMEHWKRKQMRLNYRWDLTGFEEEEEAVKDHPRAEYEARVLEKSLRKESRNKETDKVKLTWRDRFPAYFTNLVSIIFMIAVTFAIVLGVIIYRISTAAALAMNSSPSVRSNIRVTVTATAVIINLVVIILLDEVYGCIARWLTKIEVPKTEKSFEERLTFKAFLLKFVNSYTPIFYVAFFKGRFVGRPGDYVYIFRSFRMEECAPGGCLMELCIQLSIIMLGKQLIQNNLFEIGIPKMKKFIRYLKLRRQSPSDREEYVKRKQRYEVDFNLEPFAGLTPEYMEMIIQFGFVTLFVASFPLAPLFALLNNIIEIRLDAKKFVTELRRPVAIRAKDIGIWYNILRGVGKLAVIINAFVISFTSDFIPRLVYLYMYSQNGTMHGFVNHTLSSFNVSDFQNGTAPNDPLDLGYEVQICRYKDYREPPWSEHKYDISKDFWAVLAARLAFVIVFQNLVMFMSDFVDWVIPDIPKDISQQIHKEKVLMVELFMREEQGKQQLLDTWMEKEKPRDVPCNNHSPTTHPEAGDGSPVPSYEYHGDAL
TMEM16A act = activates or potentiates the mouse TMEM16A chloride channel | B-score at 10 µM | HEK293 TMEM16A/YFP-H148Q/I152L, iodide quench fluorescence; stronger effect = lower value | Q8BHY3 | 0.3% of 340,000 active;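 active = fluorescence-ratio B-score plate-corrected deviation score at least 3 library SD below zero, with starting fluorescence score within 5 deviations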;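 also: channel opened by trigger with iodide after compound preincubation; score built on the fluorescence ratio of max minus min over baseline; more negative score means more quench and so TMEM16A activation or potentiation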
CRFBP-R2 agonist = agonists of human CRF-binding protein/CRF-R2 receptor complex. HEK293 CRF-R2/CRF-BP, calcium dye fluorescence (FLIPR); percent of saturating CRF peptide response. activation, % at 13.2 µM. 0.46% of 350,000 active. AID 588473;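 active = activation of at least 50%, plus an integration ratio under a set limit after plate pattern correction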
TMEM16A reconf = re-confirmation of mouse TMEM16A chloride channel inhibitors; 39% of 2,300 active; HEK293 TMEM16A/YFP-H148Q, iodide quench fluorescence; ionomycin added to raise cell calcium; shares compounds with TMEM16A inh; inhibition, % at 10 µM;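 active = mean duplicate percent inhibition, scaled so buffer wells are 0 and the reference blocker 100, over three buffer SD above buffer mean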
TMEM16A Ca cntr = calcium mobilization counter-screen hit for TMEM16A inhibitor series. shares compounds with TMEM16A inh. TMEM16A/YFP HEK293, Fluo4 calcium mobilization. calcium response (% of ionomycin), % at 10 µM. 2% of 2,300 active. AID 652231;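 active = duplicate-averaged calcium signal over 20% of the ionomycin maximum, relative to buffer baseline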;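 also: each well's signal is peak minus trough fluorescence divided by its pre-addition baseline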
YFP-HEK293 quench = counter-screen for TMEM16A inhibitors: effect in parental YFP-HEK293 cells; shares compounds with TMEM16A inh; iodide YFP quench, ionomycin; YFP ratio F(max-min)/F0 at 10 µM; 2,300 tested, under 10 active; AID 652233;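 active = yellow fluorescent protein signal ratio exceeding the buffer control mean by over 5 SD of those controls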;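 also: ratio is mean of duplicate wells from kinetic YFP trace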
ClC-1 inh = blocks the rat ClC-1 voltage-dependent chloride channel; shares compounds with TMEM16A inh; CHO ClC-1-YFP, iodide influx fluorescence quench; iodide control reads 0, buffer control 100; ratio percent, % at 10 µM; 2,300 tested, under 10 active; AID 652236;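 active = duplicate-mean ratio percent above the mean of iodide-only control wells, which defines zero, plus 5 of their SD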;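 also: higher percent means stronger block of ClC-1 iodide influx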
Of the large screens only hits and unclear results are named; the others gave an inactive call (follow-up assays come after a bar, where shown).

CCN1C(=O)C(CC(=O)Nc2ccc(F)cc2)N(CCc2ccc(OC)cc2)C1=S (configuration not stated)	TMEM16A inh 25 | TMEM16A reconf inactive | TMEM16A Ca cntr inactive | YFP-HEK293 quench inactive | ClC-1 inh inactive
Cc1ccc(/C=C2\SC(N3CCCC3)=NC2=O)cc1	none (no result: CRFBP-R2 block, MPTP inh, GRIN3A LBD mod, TMEM16A act, CRFBP-R2 agonist)
CCCc1cc2c(=O)c(-c3nc4ccccc4s3)c(COCC(=O)O)oc2cc1O	none (no result: TMEM16A inh)
CCCN(C(=O)Cn1ncc2c([nH]c3ccccc32)c1=O)c1ccccc1C	none
NC(=O)CSc1nnc(-c2ccco2)n1-c1ccc(F)cc1	none (no result: GRIN3A LBD mod, TMEM16A inh, TMEM16A act)
O=S(=O)(Nc1nc2ccccc2nc1N1CCc2ccccc2C1)c1ccc(Cl)cc1	TMEM16A inh 25 | TMEM16A reconf 50% | TMEM16A Ca cntr inactive | YFP-HEK293 quench inactive | ClC-1 inh inactive
COc1ccccc1/C=N/NC(=O)CSc1cc(C)nc2ccccc12	none
COc1ccc(Cl)cc1NC(=O)CN(C)C1CCCCC1	none | TMEM16A reconf inactive | TMEM16A Ca cntr inactive | YFP-HEK293 quench inactive | ClC-1 inh inactive
COc1ccc([C@@H]2[C@@H]3C(=O)N(C(C)(C)C)C(=O)[C@@H]3[C@]3(Cc4ccccc4)C(=O)N(c4ccc(C)cc4)C(=O)N23)cc1	none
CC(Oc1ccc(Cl)cc1)C(=O)NCCN1C(=O)S/C(=C\c2cccnc2)C1=O (configuration not stated)	TMEM16A inh 25 | TMEM16A reconf 55% | TMEM16A Ca cntr inactive | YFP-HEK293 quench inactive | ClC-1 inh inactive
O=C(/C=C/c1ccccc1)c1ccccc1	none
CC(C)Cc1ccc(CN2CCCC(NC(=O)c3ccnn3C)C2)cc1 (configuration not stated)	TMEM16A inh 25 | TMEM16A reconf inactive | TMEM16A Ca cntr inactive | YFP-HEK293 quench inactive | ClC-1 inh inactive
CCN(CC)C(=O)c1cc(-c2ccccc2OC)on1	TMEM16A inh 100 | TMEM16A reconf inactive | TMEM16A Ca cntr inactive | YFP-HEK293 quench inactive | ClC-1 inh inactive
NC(=O)c1ccsc1NC(=O)COc1ccccc1	TMEM16A inh 25 | TMEM16A reconf inactive | TMEM16A Ca cntr inactive | YFP-HEK293 quench inactive | ClC-1 inh inactive
COC(=O)Cc1nnc(NC(=O)C(C)C)s1	TMEM16A inh 25 | TMEM16A reconf inactive | TMEM16A Ca cntr inactive | YFP-HEK293 quench inactive | ClC-1 inh inactive
O=C(NC1(C(F)(F)F)Oc2ccccc2O1)N1CCCC1	TMEM16A inh 100 | TMEM16A reconf inactive | TMEM16A Ca cntr inactive | YFP-HEK293 quench inactive | ClC-1 inh inactive
COc1ccc(NC(=O)CSc2ccc(-c3cccnc3)nn2)cc1	none
COC(=O)C(Cc1ccc(OC(=O)c2ccc(Cl)cc2)cc1)N1Cc2ccccc2C1=O (configuration not stated)	TMEM16A inh 100 | TMEM16A reconf 23.5% | TMEM16A Ca cntr inactive | YFP-HEK293 quench inactive | ClC-1 inh inactive
Cc1noc(C)c1COc1cccc(C(=O)NCCc2c[nH]c3ccccc23)c1	TMEM16A inh 25 | TMEM16A reconf inactive | TMEM16A Ca cntr inactive | YFP-HEK293 quench inactive | ClC-1 inh inactive
COC(=O)/C(C#N)=C/c1c[nH]c2ccccc12	none
O=C1/C(=C/c2ccc(O)c(O)c2)Oc2cc(O)ccc21	GRIN3A LBD mod 15 | TMEM16A reconf 20% | TMEM16A Ca cntr 34% | YFP-HEK293 quench inactive | ClC-1 inh inactive
c1ccc2c(-c3c[nH]c4ccccc34)c3ccccc3nc2c1	TMEM16A inh 25 | TMEM16A reconf inactive | TMEM16A Ca cntr inactive | YFP-HEK293 quench inactive | ClC-1 inh inactive
COc1ccc(-c2cc(C(F)(F)F)nc(SCCC(=O)N3CCCC3)n2)cc1	TMEM16A inh 100 | TMEM16A reconf inactive | TMEM16A Ca cntr inactive | YFP-HEK293 quench inactive | ClC-1 inh inactive
COc1ccc(N2CCN(C(=O)CSc3nnc4nc(C)cc(C)n34)CC2)cc1	TMEM16A inh 25 | TMEM16A reconf inactive | TMEM16A Ca cntr inactive | YFP-HEK293 quench inactive | ClC-1 inh inactive
Cn1c2c(c(=O)n(C)c1=O)NC1(N2)C(=O)Nc2ccccc21 (configuration not stated)	none
Cc1cc(C)c(S(=O)(=O)N2CCCc3ccccc32)c(C)c1	TMEM16A inh 25 | TMEM16A reconf 32.0% | TMEM16A Ca cntr inactive | YFP-HEK293 quench inactive | ClC-1 inh inactive
O=C(Nc1ccc2oc(=O)ccc2c1)c1ccccc1[N+](=O)[O-]	none
c1coc(CNc2ncnc3c2oc2ccccc23)c1	TMEM16A inh 100 | TMEM16A reconf inactive | TMEM16A Ca cntr inactive | YFP-HEK293 quench inactive | ClC-1 inh inactive
Cc1cccc(Cn2c(Sc3nc(C)cs3)nc3c2c(=O)[nH]c(=O)n3C)c1	TMEM16A inh 100 | TMEM16A reconf inactive | TMEM16A Ca cntr inactive | YFP-HEK293 quench inactive | ClC-1 inh inactive
c1ccc2c(c1)oc1c(Nc3ccc4c(c3)OCCO4)ncnc12	TMEM16A inh 25 | TMEM16A reconf inactive | TMEM16A Ca cntr inactive | YFP-HEK293 quench inactive | ClC-1 inh inactive
COc1cccc(CNS(=O)(=O)c2cc3c4c(c2)CCN4C(=O)CC3)c1	none
CCOc1cc(C(=S)N2CCOCC2)ccc1OC(=O)c1ccc(C)cc1	TMEM16A inh 25 | TMEM16A reconf inactive | TMEM16A Ca cntr inactive | YFP-HEK293 quench inactive | ClC-1 inh inactive
Cc1ccc(C(=O)Nc2nc(=O)n(C(=O)c3ccccc3C)s2)cc1	TMEM16A inh 25 | TMEM16A reconf 26% | TMEM16A Ca cntr inactive | YFP-HEK293 quench inactive | ClC-1 inh inactive
